Records with an inconclusive call do not appear. Activity calls are given as the source filed them. Calls come from the whole dose curve; as a rule, active = well fitted inhibition curve with a large enough effect; inconclusive = small, poorly fitted or top-dose-only effect; inactive = flat fitted curve, though single readings scatter.
Experiments:
Assay in all cases: qHTS profiling for inhibitors of Plasmodium falciparum proliferation (AID 504749); note: nearly all actives have a fitted effect of over 60% in size
Settings in all cases: P. falciparum in erythrocytes, SYBR Green DNA, 72 h; series mostly up to 28.7 µM
[1] = test system: P94_40
How it was run: (§1)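 In a 72 h erythrocytic culture (37 C, humidified, 5% CO2) at 2.5% hematocrit and 0.3% starting parasitemia, compounds were tested; SYBR Green I in detergent lysis buffer stained parasite DNA overnight.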

[2] = test system: PAD
How it was run: as §1

[3] = test system: PC15
How it was run: as §1

[4] = test system: PC26
How it was run: as §1

[5] = test system: PC49
How it was run: as §1

[6] = test system: SC27B
How it was run: as §1

[7] = test system: TAB109
How it was run: as §1

[8] = test system: TAB113
How it was run: as §1

[9] = test system: TAB165
How it was run: as §1

[10] = test system: W2
How it was run: as §1

Measured: Potency
Potency is the fitted concentration of half-maximal effect.

CCN(CC)CCNC(=O)c1ccc(NC(C)=O)cc1
inactive: all assays above

CCCCCN(CCCCC)C(=O)C(CCC(=O)O)NC(=O)c1ccc(Cl)c(Cl)c1 (centres undefined)
inactive: all assays above

CCN(Cc1ccncc1)C(=O)C(CO)c1ccccc1 (centres undefined)
inactive: all assays above

CCNC(=O)N1CCN(CCCC(c2ccc(F)cc2)c2ccc(F)cc2)CC1
active: [1] 2.82 µM | [2] 3.55 µM | [3] 3.55 µM | [4] 4.78 µM | [5] 0.891 µM | [6] 2 µM | [7] 2.24 µM | [8] 2.24 µM | [9] 2 µM | [10] 0.953 µM

c1cnc(N2CCN(Cc3ccc4c(c3)OCO4)CC2)nc1
inactive: all assays above

O=C(O)CN(CCN(CC(=O)O)CC(=O)O)CCN(CC(=O)O)CC(=O)O
inactive: all assays above

COc1cc2c(cc1OC)-c1cc(=Nc3c(C)cc(C)cc3C)n(C)c(=O)n1CC2
active: [1] 3.98 µM | [2] 3.16 µM | [3] 10 µM | [4] 6.01 µM | [5] 3.55 µM | [6] 2.82 µM | [7] 4.47 µM | [8] 3.16 µM | [9] 2.51 µM | [10] 1.9 µM

CCCCNC(=O)NS(=O)(=O)c1ccc(C)cc1
inactive: all assays above

CCN1CCc2nc(N)oc2CC1
inactive: all assays above

CC(N=C(NC#N)Nc1ccncc1)C(C)(C)C (centres undefined)
inactive: all assays above

Nc1nc(N)c2nc(-c3ccccc3)c(N)nc2n1
not listed: [10]
inactive: all other assays above

C[C@H](CS)C(=O)N1CCC[C@H]1C(=O)O
inactive: all assays above

O=c1[nH]c(=O)n([C@H]2C[C@H](O)[C@@H](CO)O2)cc1Br
inactive: all assays above

CCN1CCC[C@H]1CNC(=O)c1c(O)c(Cl)cc(Cl)c1OC
inactive: all assays above

COC(=O)[C@H]1[C@H]2C[C@@H]3c4[nH]c5cc(OC)ccc5c4CCN3C[C@H]2C[C@@H](OC(=O)c2cc(OC)c(OC)c(OC)c2)[C@@H]1OC
active: [1] 7.94 µM | [2] 2 µM | [3] 11.2 µM | [4] 2.13 µM | [5] 7.94 µM | [6] 7.08 µM | [7] 8.91 µM | [8] 5.62 µM | [9] 3.98 µM | [10] 3.79 µM

CCn1cc(C(=O)O)c(=O)c2cc3c(cc21)OCO3
inactive: all assays above

CC(=O)OCC1=C(C(=O)O)N2C(=O)[C@@H](NC(=O)Cc3cccs3)[C@H]2SC1
inactive: all assays above

C[N+](C)(C)CCOC(=O)CCC(=O)OCC[N+](C)(C)C
inactive: all assays above

OCCN1CCN(CCCN2c3ccccc3C=Cc3ccccc32)CC1
active: [1] 5.01 µM | [2] 3.55 µM | [3] 2.24 µM | [4] 4.78 µM | [5] 1.41 µM | [6] 7.94 µM | [7] 7.94 µM | [8] 6.31 µM | [9] 5.62 µM | [10] 1.51 µM

NC(=O)c1ncn([C@@H]2O[C@H](CO)[C@@H](O)[C@H]2O)c1O
inactive: all assays above

Source: PubChem BioAssay (NCATS)
